Results as given in PubChem BioAssay (Tox21).
Values joined by “and” are separate entries in the source; they are usually repeats but may differ in a detail not shown here. Equal entries are not always repeated. Inconclusive results are not listed. A call without a number means that no potency is given here. A structure can be active in one record and inactive in another. Active and inactive are the calls of the source. Unless noted, the call rests on the fitted dose curve; in most records, active means well fitted curve in the direction sought with a large enough effect in the repeat runs; inconclusive means weak or mixed curves; inactive means no such curve, though single readings can be large; an effect the other way counts as inactive or inconclusive.

Experiments:
[1] = qHTS assay to identify aromatase inhibitors - cell viability counter screen (AID 743084);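 further: cells stimulated with testosterone during compound exposure; nearly all actives have a fitted effect of over 55% in size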; further: potency means the concentration at half of the fitted maximal effect
[2] = biological target: Aryl hydrocarbon receptor (Homo sapiens) (UniProt P35869); assay: qHTS assay to identify small molecule that activate the aryl hydrocarbon receptor (AhR) signaling pathway (AID 743085); further: nearly all actives have a fitted effect of over 15% in size; further: potency means the concentration at half of the fitted maximal effect;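 on activation: HG2L7.5c1 human HepG2 liver cells with stably integrated DRE-driven firefly reporter; series mostly up to about 70 µM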
Chain of Aryl hydrocarbon receptor (Homo sapiens) (P35869 whole entry, looked up): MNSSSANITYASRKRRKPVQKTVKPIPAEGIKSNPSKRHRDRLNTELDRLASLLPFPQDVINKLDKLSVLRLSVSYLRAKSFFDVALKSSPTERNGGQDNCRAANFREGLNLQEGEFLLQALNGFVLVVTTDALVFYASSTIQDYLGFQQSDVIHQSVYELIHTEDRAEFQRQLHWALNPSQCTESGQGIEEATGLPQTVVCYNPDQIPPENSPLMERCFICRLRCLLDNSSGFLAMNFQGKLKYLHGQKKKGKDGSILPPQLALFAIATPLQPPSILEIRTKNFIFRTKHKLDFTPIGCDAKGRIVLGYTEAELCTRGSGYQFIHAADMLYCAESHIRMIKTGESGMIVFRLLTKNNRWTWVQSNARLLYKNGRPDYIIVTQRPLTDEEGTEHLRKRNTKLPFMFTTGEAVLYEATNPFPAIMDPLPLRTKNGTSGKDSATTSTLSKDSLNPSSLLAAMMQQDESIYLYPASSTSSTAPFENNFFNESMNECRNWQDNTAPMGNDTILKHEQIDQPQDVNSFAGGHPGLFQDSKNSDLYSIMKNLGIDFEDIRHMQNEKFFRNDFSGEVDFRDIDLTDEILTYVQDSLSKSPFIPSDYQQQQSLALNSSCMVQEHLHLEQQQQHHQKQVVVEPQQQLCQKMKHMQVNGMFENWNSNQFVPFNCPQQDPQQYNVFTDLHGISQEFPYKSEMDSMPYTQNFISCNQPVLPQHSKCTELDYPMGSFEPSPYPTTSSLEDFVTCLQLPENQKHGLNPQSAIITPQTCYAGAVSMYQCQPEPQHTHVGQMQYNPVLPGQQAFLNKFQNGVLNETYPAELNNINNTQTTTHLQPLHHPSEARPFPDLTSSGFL
In short: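 Reporter assay in engineered HepG2 line HG2L7.5c1, whose plasmid carries twenty dioxin responsive elements upstream of firefly luciferase. Treatment lasted 24 h at 37C; ONE-Glo luminescence gauged induction.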

[3] = qHTS assay to identify small molecule that activate the aryl hydrocarbon receptor (AhR) signaling pathway - cell viability counter screen (AID 743086); further: nearly all actives have a fitted effect of over 45% in size; further: potency means the concentration at half of the fitted maximal effect
In short: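 HepG2-AhR-luc (HG2L7.5c1) cells, 4000/well, treated 24 h at 37 C with compound; viability measured as CellTiter-Fluor fluorescence after 30 min in the same wells as the luciferase read.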

[4] = biological target: Peroxisome proliferator-activated receptor gamma (Homo sapiens) (UniProt P37231); assay: qHTS assay to identify small molecule agonists of the peroxisome proliferator-activated receptor gamma (PPARg) signaling pathway (AID 743094; active means well fitted activation curve with a large enough effect in the signal ratio in the repeat runs, not every such curve was filed as active; the % refers to the signal ratio; further: potency means the concentration at half of the fitted maximal effect)
Chain of Peroxisome proliferator-activated receptor gamma (Homo sapiens) (P37231 whole entry, looked up): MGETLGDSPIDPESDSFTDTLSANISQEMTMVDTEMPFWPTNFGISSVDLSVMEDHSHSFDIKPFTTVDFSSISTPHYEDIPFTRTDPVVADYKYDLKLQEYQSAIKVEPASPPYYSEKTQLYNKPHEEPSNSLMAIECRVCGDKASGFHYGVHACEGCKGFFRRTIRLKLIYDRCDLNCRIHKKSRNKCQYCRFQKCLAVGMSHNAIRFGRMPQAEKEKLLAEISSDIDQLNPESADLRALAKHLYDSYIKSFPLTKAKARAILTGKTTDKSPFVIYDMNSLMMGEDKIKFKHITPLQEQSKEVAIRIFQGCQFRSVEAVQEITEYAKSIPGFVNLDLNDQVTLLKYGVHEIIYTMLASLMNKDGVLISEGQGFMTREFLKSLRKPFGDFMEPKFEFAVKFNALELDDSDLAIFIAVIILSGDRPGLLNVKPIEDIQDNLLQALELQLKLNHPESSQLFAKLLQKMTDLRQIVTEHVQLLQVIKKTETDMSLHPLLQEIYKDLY
In short: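 Compounds dissolved in DMSO were added to PPARg UAS-bla HEK293H cells for 17 h at 37C, and reporter expression was quantified by fluorescence intensity after 1 h with LiveBLAzer B/G FRET substrate.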

[5] = biological target: Peroxisome proliferator-activated receptor gamma (Homo sapiens) (UniProt P37231); assay: qHTS assay to identify small molecule antagonists of the peroxisome proliferator-activated receptor gamma (PPARg) signaling pathway (AID 743191; calls by dose curve; further: series mostly up to about 63 µM; nearly all actives have a fitted effect of over 30% in size)
In short: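 GeneBLAzer PPARg UAS-bla HEK293H cells, 5 h post-plating, exposed to compounds 17 h at 37C. LiveBLAzer B/G FRET substrate added for 1 h at room temperature; beta-lactamase reporter read by fluorescence intensity.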

[6] = qHTS assay to identify small molecule antagonists of the peroxisome proliferator-activated receptor gamma (PPARg) signaling pathway - cell viability counter screen (AID 743194); further: nearly all actives have a fitted effect of over 55% in size
In short: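 Cytotoxicity counter screen in PPARg-bla HEK293H cells, same wells as reporter assay. Compounds plus 50 nM rosiglitazone (final) for 17 h at 37 C, then viability read by CellTiter-Glo luminescence.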

[7] = qHTS assay for small molecule agonists of the antioxidant response element (ARE) signaling pathway (AID 743202; active means well fitted activation curve with a large enough effect in the signal ratio in the repeat runs, not every such curve was filed as active; the % refers to the signal ratio; further: potency means the concentration at half of the fitted maximal effect)
In short: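 ARE-bla HepG2 cells (beta-lactamase reporter under the antioxidant response element), plated 5 hours, then exposed to compounds 16 hours at 37 C. LiveBLAzer B/G FRET substrate added for 2 hours at room temperature; fluorescence intensity read.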

[8] = qHTS assay for small molecule agonists of the antioxidant response element (ARE) signaling pathway - cell viability counter screen (AID 743203; calls by dose curve; further: nearly all actives have a fitted effect of over 55% in size; further: potency means the concentration at half of the fitted maximal effect)
In short: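 Following 16 hrs of compound treatment at 37C, HepG2 cells with an ARE-controlled beta-lactamase gene were lysed with CellTiter-Glo. Luminescence was read after 30 min at room temperature.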

[9] = qHTS assay for small molecule activators of the heat shock response signaling pathway - cell viability counter screen (AID 743209); further: nearly all actives have a fitted effect of over 50% in size
In short: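 Readout: CellTiter-Glo luminescence, 30 min at room temperature. System: HSE-bla HeLa cells, 1500/well, plated overnight. Treatment: compounds in DMSO, 5 h at 37 C.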

[10] = qHTS assay for small molecule activators of the heat shock response signaling pathway (AID 743210; active means well fitted activation curve with a large enough effect in the signal ratio in the repeat runs, with a control signal flat, not every such curve was filed as active; the % refers to the signal ratio; further: series mostly up to about 63 µM)
In short: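 HSE-bla HeLa cells (beta-lactamase reporter under heat shock response elements), plated overnight, then exposed to compounds 5 h at 37 C; LiveBLAzer B/G FRET substrate added, 2.5 h at room temperature, fluorescence intensity read.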

[11] = qHTS assay to identify small molecule agonists of the peroxisome proliferator-activated receptor delta (PPARd) signaling pathway - cell viability counter screen (AID 743211); further: nearly all actives have a fitted effect of over 55% in size; further: potency means the concentration at half of the fitted maximal effect
In short: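 Multiplexed format: after the 2 h room-temperature LiveBLAzer B/G FRET step, CellTiter-Glo was added to the same wells. Luminescence after 30 min gave cell viability; compound exposure was 17 h at 37C.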

[12] = biological target: Peroxisome proliferator-activated receptor delta (Homo sapiens) (UniProt Q03181); assay: qHTS assay to identify small molecule agonists of the peroxisome proliferator-activated receptor delta (PPARd) signaling pathway (AID 743212; calls by dose curve)
Chain of Peroxisome proliferator-activated receptor delta (Homo sapiens) (Q03181 whole entry, looked up): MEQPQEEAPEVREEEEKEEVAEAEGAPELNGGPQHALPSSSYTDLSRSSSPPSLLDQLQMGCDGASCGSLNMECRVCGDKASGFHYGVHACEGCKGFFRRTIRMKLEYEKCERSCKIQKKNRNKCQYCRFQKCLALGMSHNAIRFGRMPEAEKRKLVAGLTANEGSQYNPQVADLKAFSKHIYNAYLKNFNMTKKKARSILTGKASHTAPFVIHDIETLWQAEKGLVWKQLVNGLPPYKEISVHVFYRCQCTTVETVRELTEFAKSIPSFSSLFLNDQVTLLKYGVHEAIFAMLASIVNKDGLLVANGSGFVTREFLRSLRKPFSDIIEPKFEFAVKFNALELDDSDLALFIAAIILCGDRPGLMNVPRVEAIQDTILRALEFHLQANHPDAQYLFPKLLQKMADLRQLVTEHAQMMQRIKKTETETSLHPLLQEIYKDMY
In short: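 GeneBLAzer UAS-bla HEK293H cells carrying a PPARδ construct were exposed to compounds at 37 °C. Beta-lactamase activity was read by FRET fluorescence after 2 h at room temperature with LiveBLAzer B/G substrate.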

[13] = qHTS assay to identify small molecule antagonists of the peroxisome proliferator-activated receptor delta (PPARd) signaling pathway - cell viability counter screen (AID 743213); further: nearly all actives have a fitted effect of over 50% in size
In short: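 In this counter screen, HEK293H cells carrying a UAS-beta-lactamase reporter are co-treated with test compounds and 300 nM L165041 (final) for 17 h at 37 C; cell viability is quantified by CellTiter-Glo luminescence.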

[14] = biological target: Peroxisome proliferator-activated receptor delta (Homo sapiens) (UniProt Q03181); assay: qHTS assay to identify small molecule antagonists of the peroxisome proliferator-activated receptor delta (PPARd) signaling pathway (AID 743215; active means well fitted inhibition curve with a large enough effect in the signal ratio in the repeat runs, not every such curve was filed as active; the % refers to the signal ratio;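 further: cells stimulated with agonist L165041 at 300 nM final during compound exposure; series mostly up to about 62 µM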)
In short: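 HEK293H UAS-bla, PPARd; agonist L165041 300 nM final with cpd in DMSO; 37 C 17 h; FRET substrate, RT 2 h; fluorescence intensity.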

[15] = biological target: Bile acid receptor (Homo sapiens) (UniProt Q96RI1); assay: qHTS assay to identify small molecule antagonists of the farnesoid-X-receptor (FXR) signaling pathway (AID 743217; active means well fitted inhibition curve with a large enough effect in the signal ratio in the repeat runs, not every such curve was filed as active; the % refers to the signal ratio)
Chain of Bile acid receptor (Homo sapiens) (Q96RI1 whole entry, looked up): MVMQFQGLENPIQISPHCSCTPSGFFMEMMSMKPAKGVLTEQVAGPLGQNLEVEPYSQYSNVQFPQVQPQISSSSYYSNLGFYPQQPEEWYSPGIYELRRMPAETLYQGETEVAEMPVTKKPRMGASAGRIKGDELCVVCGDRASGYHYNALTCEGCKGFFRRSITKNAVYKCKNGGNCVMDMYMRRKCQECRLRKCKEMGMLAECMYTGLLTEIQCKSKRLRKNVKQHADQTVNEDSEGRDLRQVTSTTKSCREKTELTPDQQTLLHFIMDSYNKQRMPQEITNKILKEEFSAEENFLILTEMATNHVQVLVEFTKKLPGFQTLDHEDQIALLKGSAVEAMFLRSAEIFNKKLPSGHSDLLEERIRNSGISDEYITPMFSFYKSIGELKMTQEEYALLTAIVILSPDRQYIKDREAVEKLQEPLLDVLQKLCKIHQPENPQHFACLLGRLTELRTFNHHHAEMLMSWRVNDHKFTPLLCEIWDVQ
In short: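 GeneBLAzer FXR-UAS-bla HEK 293T, CDCA-stimulated (50 uM final). Compound treatment 16 h, 37 °C. Detection: beta-lactamase cleavage of B/G FRET substrate, fluorescence.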

[16] = qHTS assay to identify small molecule agonists of the farnesoid-X-receptor (FXR) signaling pathway - cell viability counter screen (AID 743218); further: nearly all actives have a fitted effect of over 45% in size
In short: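 Parallel cytotoxicity test: compound-treated (16 h, 37 C) HEK 293T FXR-bla reporter cells were lysed with CellTiter-Glo and luminescence recorded.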

[17] = biological target: Bile acid receptor (Homo sapiens) (UniProt Q96RI1); assay: qHTS assay to identify small molecule agonists of the farnesoid-X-receptor (FXR) signaling pathway (AID 743220; active means well fitted activation curve with a large enough effect in the signal ratio in the repeat runs, not every such curve was filed as active; the % refers to the signal ratio)
In short: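 Beta-lactamase reporter under UAS control in GeneBLAzer FXR HEK 293T cells (5000/well) measured with LiveBLAzer FRET substrate after 2 h at room temperature. Compound exposure lasted 16 h at 37C.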

[18] = qHTS assay to identify small molecule antagonists of the farnesoid-X-receptor (FXR) signaling pathway - cell viability counter screen (AID 743221; active means well fitted cell-killing curve with a large enough effect in the repeat runs, not every such curve was filed as active; further: nearly all actives have a fitted effect of over 50% in size)
In short: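 CellTiter-Glo, 30 min RT, luminescence; same wells as the LiveBLAzer FRET read. Cells: FXR-UAS-bla HEK 293T. Treatment: compound with chenodeoxycholic acid 50 uM final, 16 h at 37 C.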

[19] = biological target: Vitamin D3 receptor (Homo sapiens) (UniProt P11473); assay: qHTS assay to identify small molecule agonists of the vitamin D receptor (VDR) signaling pathway (AID 743222; calls by dose curve)
Chain of Vitamin D3 receptor (Homo sapiens) (P11473 whole entry, looked up): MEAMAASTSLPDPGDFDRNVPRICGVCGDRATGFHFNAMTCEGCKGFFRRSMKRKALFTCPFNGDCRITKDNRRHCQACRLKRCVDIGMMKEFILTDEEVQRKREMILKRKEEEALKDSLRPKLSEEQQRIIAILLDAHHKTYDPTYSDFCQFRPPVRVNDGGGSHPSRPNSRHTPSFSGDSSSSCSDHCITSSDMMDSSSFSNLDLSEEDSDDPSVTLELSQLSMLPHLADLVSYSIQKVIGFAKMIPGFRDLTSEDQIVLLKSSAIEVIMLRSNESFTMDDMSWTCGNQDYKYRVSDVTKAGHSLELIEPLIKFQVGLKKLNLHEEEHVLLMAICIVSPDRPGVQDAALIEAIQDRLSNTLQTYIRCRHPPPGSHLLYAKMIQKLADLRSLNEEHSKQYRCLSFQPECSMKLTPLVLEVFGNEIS
In short: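 In VDR-bla cells, compound-induced beta-lactamase expression is quantified by FRET substrate fluorescence. Treatment lasts 16 h at 37C; substrate develops 2 h at room temperature.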

[20] = biological target: Vitamin D3 receptor (Homo sapiens) (UniProt P11473); assay: qHTS assay to identify small molecule antagonists of the vitamin D receptor (VDR) signaling pathway (AID 743223; active means well fitted inhibition curve with a large enough effect in the signal ratio in the repeat runs, not every such curve was filed as active; the % refers to the signal ratio)
In short: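 After VDR-bla cells are plated and left 4 h at 37C, DMSO-dissolved compounds and 3 nM (final) calcitriol agonist are added. Incubation continues 16 h at 37C; FRET beta-lactamase substrate then develops 2 h at room temperature.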

Structure (SMILES)	Potency [1]	Potency [2]	Potency [3]	Potency [4]	Potency [5]	Potency [6]	Potency [7]	Potency [8]	outcome [9]	outcome [10]	Potency [11]	outcome [12]	Potency [13]	outcome [14]	Potency [15]	Potency [16]	outcome [17]	outcome [18]	outcome [19]	Potency [20]
C=CCOC(=O)CC(C)C	inactive	inactive	inactive	inactive	inactive	inactive	inactive	inactive	inactive	inactive	inactive	inactive	inactive	inactive	inactive	inactive	inactive	inactive	inactive	inactive
CC(=O)CCC(C)C	inactive	inactive	inactive	inactive	inactive	inactive	61.1 µM (active)	inactive	inactive	inactive		inactive	inactive	inactive	inactive	inactive	inactive	inactive		
COC(=O)c1ccc(O)cc1	inactive	inactive	inactive	inactive	inactive	inactive	inactive	inactive	inactive	inactive	inactive	inactive	inactive	inactive		inactive		inactive	inactive	inactive
CC(C)(C)NCC(O)c1ccc(O)c(CO)c1 (stereo not drawn)	inactive	inactive	inactive	inactive	inactive	inactive	inactive	inactive	inactive	inactive	inactive	inactive	inactive	inactive		inactive		inactive		
CN(C)Cc1cc(CN(C)C)c(O)c(CN(C)C)c1	inactive	inactive	inactive	inactive	inactive	inactive	inactive	inactive	inactive	inactive	inactive		inactive		inactive	inactive	inactive	inactive		
O=C(O)Cc1cccc2ccccc12	inactive	inactive	inactive	27.5 µM (active)	inactive	inactive	inactive	inactive	inactive	inactive	inactive	inactive	inactive	inactive	inactive	inactive	inactive	inactive	inactive	inactive
CC1(C)O[C@@H]2[C@@H](CO[C@@]3(COS(N)(=O)=O)OC(C)(C)O[C@@H]23)O1	inactive	inactive	inactive	inactive	inactive	inactive	inactive	inactive	inactive	inactive	inactive		inactive			inactive		inactive	inactive	
CCOCCO	inactive	inactive	inactive	inactive	inactive	inactive	inactive	inactive	inactive	inactive	inactive		inactive		inactive	inactive	inactive	inactive	inactive	
CN(C)C=O	inactive	inactive	inactive	inactive	inactive	inactive	inactive	inactive	inactive	inactive	inactive		inactive		inactive	inactive	inactive	inactive		
C1CNCCN1	inactive	inactive	inactive	inactive	inactive	inactive	inactive	inactive	inactive	inactive	inactive		inactive			inactive		inactive	inactive	inactive
CCCCCCCC(=O)OCC(O)CO (stereo not drawn)	inactive	inactive	inactive	inactive	inactive	inactive	inactive	inactive	inactive	inactive	inactive	inactive	inactive	inactive		inactive		inactive		
CC(=O)c1ccc(S(=O)(=O)NC(=O)NC2CCCCC2)cc1	inactive	inactive	inactive	inactive	inactive	inactive	inactive	inactive	inactive	inactive	inactive	inactive	inactive	inactive	inactive	inactive	inactive	inactive	inactive	
CCCCCCCCCCCCCCCCCC(=O)OCC(O)CO (stereo not drawn)	inactive	inactive	inactive	inactive	inactive	inactive	inactive	inactive	inactive	inactive	inactive	inactive	inactive	inactive	inactive	inactive	inactive	inactive	inactive	inactive
C=C(C)C(N)=O	inactive	inactive	inactive	inactive	inactive	inactive	inactive	inactive	inactive	inactive	inactive		inactive			inactive		inactive	inactive	
COCCOCCOC	inactive	inactive	inactive	inactive	inactive	inactive	inactive	inactive	inactive	inactive	inactive	inactive	inactive	inactive	inactive	inactive	inactive	inactive	inactive	inactive
Cc1cccc(C)c1O	inactive	inactive	inactive	inactive	inactive	inactive	inactive	inactive	inactive	inactive	inactive	inactive	inactive	inactive		inactive		inactive	inactive	
CCOC(=O)C(C)(C)Oc1ccc(Cl)cc1	inactive	inactive	inactive	inactive	inactive	inactive	inactive	inactive	inactive	inactive		inactive	inactive	inactive	inactive	inactive	inactive	inactive	inactive	
CCCCNC(=O)NS(=O)(=O)c1ccc(N)cc1	inactive	inactive	inactive	inactive	inactive	inactive	inactive	inactive	inactive	inactive	inactive	inactive	inactive	inactive		inactive		inactive	inactive	inactive
CC(C)Cc1ccc(C(C)C(=O)O)cc1 (stereo not drawn)	inactive	inactive	inactive	inactive	inactive	inactive	inactive	inactive	inactive	inactive	inactive	inactive	inactive	inactive		inactive		inactive		
CCCCC/C(C=O)=C\c1ccccc1	inactive	inactive	inactive	inactive	inactive	inactive	inactive	inactive	inactive	inactive	inactive	inactive	inactive	inactive	inactive	inactive	inactive	inactive		
O=C1CCCCCN1	inactive	inactive	inactive	inactive	inactive	inactive	inactive	inactive	inactive	inactive		inactive	inactive	inactive	inactive	inactive	inactive	inactive	inactive	
O=[N+]([O-])c1ccc(O)cc1	63.5 µM (active)	inactive	54.5 µM (active) and inactive	inactive	inactive	inactive	inactive	inactive	inactive	inactive	inactive	inactive	inactive	inactive		inactive		inactive	inactive	
Cc1c(N(C)CS(=O)(=O)O)c(=O)n(-c2ccccc2)n1C	inactive	inactive	inactive	inactive	inactive	inactive	inactive	inactive	inactive	inactive	inactive	inactive	inactive	inactive		inactive		inactive	inactive	inactive
COc1ccccc1O	inactive	inactive	inactive	inactive	inactive	inactive	inactive	inactive and 24.5 µM (active)	inactive	inactive	inactive	inactive	inactive	inactive	inactive	inactive	inactive	inactive	inactive	
CCCCCCCCCCCCCC(=O)OC(C)C	inactive	inactive	inactive	inactive	inactive	inactive	inactive	inactive	inactive	inactive	inactive	inactive	inactive	inactive	inactive	inactive	inactive	inactive	inactive	
Nc1ccc(N=Nc2ccccc2)c(N)n1	27.4 µM (active) and 54.5 µM (active)	13.3 µM (active) and 13.8 µM (active) and 34.4 µM (active)	inactive	inactive	inactive	inactive	inactive and 26.6 µM (active)	inactive	inactive	inactive	43.9 µM (active) and inactive	inactive	inactive	inactive		inactive		inactive	inactive	inactive
CC(C)CC(C)CC(O)CC(C)C (stereo not drawn)	inactive	inactive	inactive	inactive	inactive	inactive	inactive	inactive	inactive	inactive	inactive	inactive	inactive	inactive	inactive	inactive	inactive	inactive	inactive	
CC(O)COc1ccccc1 (stereo not drawn)	inactive	inactive	inactive	inactive	inactive	inactive	inactive	inactive	inactive	inactive	inactive	inactive	inactive	inactive	inactive	inactive	inactive	inactive	inactive	
CCCCCCCCOc1ccc(C(=O)c2ccccc2)c(O)c1	inactive	inactive	inactive	inactive	inactive	inactive	inactive and 48.6 µM (active)	inactive	inactive	inactive	inactive	inactive	inactive	inactive	inactive		inactive	inactive	inactive	
